For some assays here: Measured potencies and affinities stand elsewhere.

Design in all cases: scale not given: direction of the effect not stated beside the values
Assay [1] concerns the target Protein translocase subunit SecA (Escherichia coli (strain K12)) (UniProt P10408). Description: Assay to Identify E. coli SecA ATPase Inhibitors. The settings on record: 30 µM. Format: functional.
The target of assay [2] is T1, Ubiquitin-activating enzyme e1, putative (Leishmania donovani (strain BPK282A1)) (UniProt E9BSI1).
T1 sequence (whole entry): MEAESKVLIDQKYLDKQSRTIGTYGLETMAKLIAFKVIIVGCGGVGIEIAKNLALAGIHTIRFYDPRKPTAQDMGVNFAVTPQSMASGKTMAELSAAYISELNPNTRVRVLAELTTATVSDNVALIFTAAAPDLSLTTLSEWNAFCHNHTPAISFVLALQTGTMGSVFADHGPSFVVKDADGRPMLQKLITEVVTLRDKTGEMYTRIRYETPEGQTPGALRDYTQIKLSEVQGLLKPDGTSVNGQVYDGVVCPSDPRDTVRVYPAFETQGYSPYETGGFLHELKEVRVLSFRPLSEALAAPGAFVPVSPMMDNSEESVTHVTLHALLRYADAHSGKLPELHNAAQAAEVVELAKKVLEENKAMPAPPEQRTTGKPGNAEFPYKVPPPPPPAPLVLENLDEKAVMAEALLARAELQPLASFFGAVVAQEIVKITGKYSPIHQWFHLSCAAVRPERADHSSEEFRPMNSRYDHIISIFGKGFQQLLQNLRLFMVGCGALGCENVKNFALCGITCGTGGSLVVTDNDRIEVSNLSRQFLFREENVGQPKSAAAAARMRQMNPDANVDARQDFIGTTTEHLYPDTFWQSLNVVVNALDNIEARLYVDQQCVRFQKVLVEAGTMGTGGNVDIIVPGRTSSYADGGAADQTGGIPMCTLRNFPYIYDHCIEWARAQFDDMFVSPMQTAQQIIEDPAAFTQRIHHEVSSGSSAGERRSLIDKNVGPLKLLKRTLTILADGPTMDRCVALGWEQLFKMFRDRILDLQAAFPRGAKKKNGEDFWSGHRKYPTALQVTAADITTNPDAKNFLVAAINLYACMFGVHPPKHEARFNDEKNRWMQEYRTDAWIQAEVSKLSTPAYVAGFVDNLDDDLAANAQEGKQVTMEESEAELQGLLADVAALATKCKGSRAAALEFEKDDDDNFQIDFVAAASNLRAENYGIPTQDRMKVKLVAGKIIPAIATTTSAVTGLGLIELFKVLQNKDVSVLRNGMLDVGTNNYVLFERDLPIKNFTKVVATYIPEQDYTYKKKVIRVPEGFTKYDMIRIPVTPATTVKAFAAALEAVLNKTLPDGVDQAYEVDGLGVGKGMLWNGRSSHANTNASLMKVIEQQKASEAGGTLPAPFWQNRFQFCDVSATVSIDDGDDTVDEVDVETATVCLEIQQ
Put plainly: Leishmania donovani Ubiquitin Activating Enzyme (LdE1). Format: functional. The settings on record: 30 µM.

Assay [3] deals with AMP-activated protein kinase, AMPK (Homo sapiens) (UniProt P54646+O43741+P54619+Q9UGJ0+Q9Y478+Q13131+Q9UGI9). Put plainly: AMP-dependent Kinase enzyme assay. An in vitro enzyme assay that detects ADP turnover that is directly proportional to AMPK activity. This uses naive AMPK that is activated during the assay with MK-8722. Type of assay: functional. The note with it: 30 µM.

Assay [4] has as its target Sialic acid-binding Ig-like lectin 9 (Homo sapiens) (UniProt Q9Y336). Put plainly: Hs-Siglec9 ALPHAscreen SOP 20170721. The settings on record: 10 µM. A general note: Bead proximity is the source of the signal in Alpha formats.
The test system of a further assay is Trypanosoma cruzi. Put plainly: Trypanosoma cruzi phosphomannomutase and mannose-1-phosphate guanylyltransferase assay. Type of assay: functional. The note with it: 10 µM.
In assay [5] the target is T2, Arginase-2, mitochondrial (Homo sapiens) (UniProt P78540).
T2 sequence (whole entry): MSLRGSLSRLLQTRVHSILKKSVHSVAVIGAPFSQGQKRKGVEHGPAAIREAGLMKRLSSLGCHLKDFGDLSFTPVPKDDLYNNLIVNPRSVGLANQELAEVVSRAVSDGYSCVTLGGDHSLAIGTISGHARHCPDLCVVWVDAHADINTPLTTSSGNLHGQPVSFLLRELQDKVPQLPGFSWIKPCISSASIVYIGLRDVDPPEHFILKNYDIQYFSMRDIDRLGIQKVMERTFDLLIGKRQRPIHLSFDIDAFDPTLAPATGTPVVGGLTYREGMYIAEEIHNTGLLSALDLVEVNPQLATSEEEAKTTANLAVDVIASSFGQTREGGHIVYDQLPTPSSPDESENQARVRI
Put plainly: in vitro enzyme assay to detect the production of urea directly proportional to the activity of Arginase II. Note: in the data most compounds retested in dose-response had high values. Format: functional. The note with it: 33.3 µM.

Assay [6] deals with T3, Proteasome subunit beta (Trypanosoma cruzi) (UniProt O96673).
T3 sequence (whole entry): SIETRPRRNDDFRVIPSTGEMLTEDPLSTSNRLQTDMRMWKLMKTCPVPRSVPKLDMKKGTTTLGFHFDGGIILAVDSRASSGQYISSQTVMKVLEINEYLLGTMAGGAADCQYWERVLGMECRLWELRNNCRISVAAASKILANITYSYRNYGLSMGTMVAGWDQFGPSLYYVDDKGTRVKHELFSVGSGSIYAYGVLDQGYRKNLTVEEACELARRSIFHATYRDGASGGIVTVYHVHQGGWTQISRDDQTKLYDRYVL
Description: Trypanosoma cruzi proteasome chymotrypsin-like activity (TcProtChymo) assay. Note: in the data most compounds retested in dose-response had high values. Format: functional. The note with it: 9.37 µM.

The species named for the next assay is Homo sapiens. Put plainly: To identify inhibition of the IFN signalling (Jak-Stat) pathway via expression of an eGFP reporter gene under the control of an IFN-stimulated response element (ISRE) containing MxA promoter. The settings on record: 30 µM. Type of assay: functional.
The target in assay [7] is T4, Tyrosyl-tRNA synthetase, putative (Trypanosoma cruzi (strain CL Brener)) (UniProt Q4DSP6).
T4 sequence (whole entry): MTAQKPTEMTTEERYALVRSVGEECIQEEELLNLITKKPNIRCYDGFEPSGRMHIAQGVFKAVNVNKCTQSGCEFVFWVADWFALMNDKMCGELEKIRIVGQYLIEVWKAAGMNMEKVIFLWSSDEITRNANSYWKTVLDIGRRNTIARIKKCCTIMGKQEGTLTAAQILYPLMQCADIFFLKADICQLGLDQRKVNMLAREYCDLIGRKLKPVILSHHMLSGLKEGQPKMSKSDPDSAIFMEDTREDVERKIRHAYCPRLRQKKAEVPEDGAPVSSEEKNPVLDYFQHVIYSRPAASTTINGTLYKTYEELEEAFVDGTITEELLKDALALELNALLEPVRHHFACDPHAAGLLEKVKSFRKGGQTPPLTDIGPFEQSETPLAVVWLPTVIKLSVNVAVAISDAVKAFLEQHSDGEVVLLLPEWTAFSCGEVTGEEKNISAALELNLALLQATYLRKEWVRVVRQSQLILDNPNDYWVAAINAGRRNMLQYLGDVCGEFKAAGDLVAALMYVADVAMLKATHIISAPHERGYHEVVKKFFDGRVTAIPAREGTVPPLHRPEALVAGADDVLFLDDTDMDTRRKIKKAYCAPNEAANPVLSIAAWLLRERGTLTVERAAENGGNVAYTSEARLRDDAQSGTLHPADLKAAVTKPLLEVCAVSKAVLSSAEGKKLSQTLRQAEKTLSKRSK
Put plainly: Trypanosoma cruzi tyrosyl tRNA synthetase (TcYRS) _High Tyrosine SOP. Note: in the data most compounds retested in dose-response had high values. Type of assay: functional. The note with it: 30 µM.

For assay [8], the target named is T4, Tyrosyl-tRNA synthetase, putative (Trypanosoma cruzi (strain CL Brener)). Put plainly: Trypanosoma cruzi tyrosyl tRNA synthetase (TcYRS) SOP. Format: functional. The settings on record: 30 µM.
Assay [9] deals with Chromo domain-containing protein 1 (Saccharomyces cerevisiae (strain ATCC 204508 / S288c) (Baker's yeast)) (UniProt P32657). Put plainly: ScCHD-1 Enzyme Inhibition Assay. Note: in the data most compounds retested in dose-response had high values. Type of assay: functional. The note with it: 30 µM.
Chromo domain-containing protein 1 (Saccharomyces cerevisiae (strain ATCC 204508 / S288c) (Baker's yeast)), sequence (P32657 whole entry, the tested form may be a part): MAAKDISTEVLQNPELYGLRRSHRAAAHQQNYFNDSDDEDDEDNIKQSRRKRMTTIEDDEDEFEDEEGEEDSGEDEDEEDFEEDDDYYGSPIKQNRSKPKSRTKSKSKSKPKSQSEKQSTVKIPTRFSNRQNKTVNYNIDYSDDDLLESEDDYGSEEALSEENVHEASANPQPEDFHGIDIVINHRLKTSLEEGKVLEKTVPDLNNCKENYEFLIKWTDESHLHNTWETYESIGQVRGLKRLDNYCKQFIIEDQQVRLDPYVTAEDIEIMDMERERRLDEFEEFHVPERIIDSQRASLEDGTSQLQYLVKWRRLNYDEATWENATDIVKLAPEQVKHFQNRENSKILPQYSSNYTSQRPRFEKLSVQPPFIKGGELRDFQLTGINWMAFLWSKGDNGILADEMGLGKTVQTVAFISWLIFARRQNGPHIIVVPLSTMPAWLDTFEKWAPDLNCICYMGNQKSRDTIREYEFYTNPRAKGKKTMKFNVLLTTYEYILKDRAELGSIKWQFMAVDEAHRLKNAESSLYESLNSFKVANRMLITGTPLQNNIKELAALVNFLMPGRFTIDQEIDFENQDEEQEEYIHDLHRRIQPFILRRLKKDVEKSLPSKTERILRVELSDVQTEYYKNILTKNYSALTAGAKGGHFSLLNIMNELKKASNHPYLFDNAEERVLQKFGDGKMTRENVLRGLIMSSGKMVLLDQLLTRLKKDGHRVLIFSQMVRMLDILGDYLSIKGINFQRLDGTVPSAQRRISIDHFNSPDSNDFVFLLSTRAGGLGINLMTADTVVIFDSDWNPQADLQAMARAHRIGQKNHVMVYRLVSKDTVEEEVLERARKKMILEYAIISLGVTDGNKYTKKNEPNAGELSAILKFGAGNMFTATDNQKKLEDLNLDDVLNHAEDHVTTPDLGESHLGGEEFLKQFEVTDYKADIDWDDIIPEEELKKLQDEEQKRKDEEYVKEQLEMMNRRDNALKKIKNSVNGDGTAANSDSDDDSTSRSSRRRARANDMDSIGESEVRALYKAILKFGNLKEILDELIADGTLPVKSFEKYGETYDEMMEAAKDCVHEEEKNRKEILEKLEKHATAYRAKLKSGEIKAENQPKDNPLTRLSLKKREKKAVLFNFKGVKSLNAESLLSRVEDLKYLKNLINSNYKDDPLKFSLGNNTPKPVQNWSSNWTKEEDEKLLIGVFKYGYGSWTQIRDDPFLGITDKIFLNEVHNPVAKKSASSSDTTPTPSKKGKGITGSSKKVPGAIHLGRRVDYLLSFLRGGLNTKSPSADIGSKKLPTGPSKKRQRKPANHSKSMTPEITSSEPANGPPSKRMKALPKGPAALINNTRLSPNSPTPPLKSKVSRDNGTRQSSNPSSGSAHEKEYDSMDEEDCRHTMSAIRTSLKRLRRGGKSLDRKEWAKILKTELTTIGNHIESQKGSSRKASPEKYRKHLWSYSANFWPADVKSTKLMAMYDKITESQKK

Sialic acid-binding Ig-like lectin 9 (Homo sapiens), sequence (Q9Y336 whole entry): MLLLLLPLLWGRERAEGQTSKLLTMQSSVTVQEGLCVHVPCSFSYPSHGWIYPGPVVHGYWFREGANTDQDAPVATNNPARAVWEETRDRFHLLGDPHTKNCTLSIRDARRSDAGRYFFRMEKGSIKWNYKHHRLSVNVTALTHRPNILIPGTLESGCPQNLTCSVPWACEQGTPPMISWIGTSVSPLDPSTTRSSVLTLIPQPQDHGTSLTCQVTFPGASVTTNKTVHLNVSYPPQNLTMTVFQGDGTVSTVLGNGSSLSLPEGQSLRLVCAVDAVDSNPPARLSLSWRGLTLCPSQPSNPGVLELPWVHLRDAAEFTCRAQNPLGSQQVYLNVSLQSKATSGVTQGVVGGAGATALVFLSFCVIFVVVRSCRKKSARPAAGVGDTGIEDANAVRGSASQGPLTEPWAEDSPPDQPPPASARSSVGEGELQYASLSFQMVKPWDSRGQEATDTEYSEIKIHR
Protein translocase subunit SecA (Escherichia coli (strain K12)), sequence (P10408 whole entry): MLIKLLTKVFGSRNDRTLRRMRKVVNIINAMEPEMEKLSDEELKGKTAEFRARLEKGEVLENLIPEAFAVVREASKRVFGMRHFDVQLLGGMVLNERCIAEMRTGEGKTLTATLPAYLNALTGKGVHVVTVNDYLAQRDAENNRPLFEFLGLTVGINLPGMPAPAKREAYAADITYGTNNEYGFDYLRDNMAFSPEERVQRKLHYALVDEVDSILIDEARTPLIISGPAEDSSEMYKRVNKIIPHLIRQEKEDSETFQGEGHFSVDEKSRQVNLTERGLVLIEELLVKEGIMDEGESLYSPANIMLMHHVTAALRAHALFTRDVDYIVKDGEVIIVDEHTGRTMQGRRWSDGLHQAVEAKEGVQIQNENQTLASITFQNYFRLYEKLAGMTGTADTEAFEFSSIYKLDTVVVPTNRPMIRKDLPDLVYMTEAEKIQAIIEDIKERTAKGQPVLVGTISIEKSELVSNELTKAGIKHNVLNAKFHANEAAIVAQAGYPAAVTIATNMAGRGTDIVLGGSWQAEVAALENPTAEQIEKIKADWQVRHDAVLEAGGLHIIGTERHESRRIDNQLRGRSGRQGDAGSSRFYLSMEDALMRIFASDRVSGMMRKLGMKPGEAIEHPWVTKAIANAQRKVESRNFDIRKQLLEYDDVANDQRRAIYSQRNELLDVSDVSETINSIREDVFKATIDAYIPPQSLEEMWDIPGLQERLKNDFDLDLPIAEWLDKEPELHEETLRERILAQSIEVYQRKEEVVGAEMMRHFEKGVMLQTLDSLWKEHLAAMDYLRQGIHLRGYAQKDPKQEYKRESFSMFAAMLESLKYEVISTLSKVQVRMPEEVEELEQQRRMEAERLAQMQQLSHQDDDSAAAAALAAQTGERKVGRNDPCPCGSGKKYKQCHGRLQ

Regarding `CNC(=O)CS(=O)(=O)C1CCN(S(=O)(=O)C2CC2)CC1`, the Percent Effect in assay [1] is -3.71%; in assay [2], 0%; in [3], -0.0113%; in assay [4], -2.43%; with Trypanosoma cruzi, 0.979%; in [5] it was 1.36%. The Percent Effect in assay [6] is 4.79%; in the assay listed under Homo sapiens, 3.03%; in assay [7] it was 3.23%; in assay [8], 5%; in assay [9] it was -0.451%.
For `CNC(=O)c1cc2c(nc1N(C)C)CCN(S(=O)(=O)CC(C)C)CC2`, the Percent Effect was -2.25% in [1]; 5.2% in [2]; 7.84% in assay [3]; 6.98% in assay [4]; -2.27% with Trypanosoma cruzi; -5.81% in assay [5]. Moreover, the Percent Effect in [6] was 3.83%; in the assay listed under Homo sapiens, -12.4%; in assay [7] it was -9.52%; in assay [8] it was 1.28%; in assay [9], -2.31%.
Consider `Cc1cnn(CC2CN(Cc3nc(-c4ccoc4)no3)CCO2)c1` (stereo not given), for which the Percent Effect in [1] is -2.87%; in assay [2], 8.11%; in assay [3], -1.58%; in [4], 1.14%; in the assay on Trypanosoma cruzi it was 7.08%; in assay [5], 0.401%. The Percent Effect in assay [6] is 2.16%; in the assay listed under Homo sapiens it was 13.1%; in [7] it was 3.45%; in assay [8], 11.1%; in assay [9], -9.57%.
On to `Cc1cccc(COC[C@]23COC[C@H]2CN(C(=O)c2ccsc2)C3)n1`, for which the Percent Effect in assay [1] is -1.49%; in assay [2], 5.41%; in [3], 1.58%; in assay [4], 0.368%; in the assay on Trypanosoma cruzi, 1.95%; in [5], 27.9%. The Percent Effect in assay [6] was 10.9%; in the assay listed under Homo sapiens it was -2.76%; in assay [7], 8.91%; in [8], 13.4%; in assay [9], -5.97%.
For `Cc1cc(C[C@@H]2COC[C@@H]2NC(=O)CN2CCCC2)on1`, the Percent Effect in assay [1] is -4.18%; in assay [2] it was 2.74%; in assay [3], 1.08%; in assay [4], -9.23%; in the assay on Trypanosoma cruzi it was 1.96%; in assay [5], -1.82%. Besides, the Percent Effect was -4.61% in [6]; 18.8% in the assay filed under Homo sapiens; 5.38% in assay [7]; 10% in [8]; -4.15% in assay [9].
For the molecule `Cn1cc(C(=O)CC2CCCN2C(=O)c2cncc3ccccc23)cn1` (stereo not given), the Percent Effect in assay [1] was -2.2%; in assay [2] it was 6.33%; in [3], -4.89%; in assay [4], 2.04%; in the assay on Trypanosoma cruzi, 0.718%; in assay [5] it was 4.95%. Moreover, the Percent Effect in assay [6] is 5.66%; in the assay listed under Homo sapiens, 14.6%; in assay [7] it was 5.21%; in [8] it was 12.7%; in assay [9] it was -15%.
In the case of `CCNC(=O)N1CCCCC1CCNS(C)(=O)=O` (stereo not given), the Percent Effect was -1.55% in assay [1]; 5.41% in [2]; -3.93% in assay [3]; 3.76% in assay [4]; 8.3% in the assay with Trypanosoma cruzi; -3.33% in [5]. For the same molecule, the Percent Effect in assay [6] was 13.3%; in the assay listed under Homo sapiens it was 6.93%; in [7] it was 7.94%; in assay [8], 9.76%; in [9], -1.52%.
In the case of `Cc1cccc(C(=O)NCc2ccc(S(N)(=O)=O)cc2)n1`, the Percent Effect is -5.17% in [1]; 20.8% in [2]; 1.31% in assay [3]; -0.564% in assay [4]; -0.187% with Trypanosoma cruzi; 2.85% in [5]. The Percent Effect was 4.39% in [6]; 8.2% in the assay listed under Homo sapiens; 9.71% in assay [7]; 24.4% in [8]; -6.84% in assay [9].
Turning to `COCc1noc(C2(c3ccc(OC)cc3)CCOCC2)n1`, the Percent Effect is -3.44% in [1]; 5.41% in [2]; 0.468% in assay [3]; 6.74% in [4]; -0.386% with Trypanosoma cruzi; 2.86% in assay [5]. In addition, the Percent Effect is 14.1% in assay [6]; 9.88% in the assay listed under Homo sapiens; 3.7% in [7]; 17.1% in [8]; -2.16% in [9].
In the case of `CS(=O)(=O)N1CCCCCC1C1CCN(c2ncccn2)CC1` (stereo not given), the Percent Effect in assay [1] is -4.78%; in assay [2], 2.63%; in [3], 2.07%; in assay [4], 1.83%; in the assay on Trypanosoma cruzi, -4.13%; in assay [5], -1.92%. Also, the Percent Effect in assay [6] is 2.17%; in the assay listed under Homo sapiens it was 24.7%; in assay [7], 1.47%; in assay [8] it was 7.32%; in [9] it was 0.0825%.

(Values after ChEMBL document CHEMBL3988442, “University of Dundee, Small-Polar-MMV Screening Library” (2021).)
